Source: PubChem BioAssay
Compounds with a hit are over-represented: about 7.9% of the library has one in this group of screens.
HT1080NT lethal: kills 2HG-producing HT-1080-NT fibrosarcoma cells; HT-1080-NT fibrosarcoma viability, CellTiter-Glo ATP luminescence, 48 h; Potency, µM (doses to about 46.1 µM), without a hit: top-dose activity, negative = less viability, actives largely listed as cytotoxic; 1.6% of 360,000 active;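 further: NT is the 2HG producing partner of a matched IDH1 knockdown line; 0% = DMSO-treated cells and -100% = media-only wells without cells; nearly all actives have a fitted effect of over 55% in size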
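Luminescent CellTiter-Glo readout after 48 hours of compound exposure at 37 degrees C defined viability of HT-1080-NT cells. Activity was normalized to DMSO wells and cell-free media wells; concentration-response curves were fitted and assigned curve classes.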
KB-V1 cytotox: KB-V1 MDR subline cytotoxicity. Potency, µM (top dose mostly 46.1 µM), most hits filed as cytotoxic. 3.4% of 400,000 active. AID 1347076. KB-V1 MDR cells viability, CellTiter-Glo, 72 h; further: on the % scale 0 is the no-effect control and ±100 the full control effect; nearly all actives have a fitted effect of over 60% in size
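Following 72 h at 37 degrees C with compound, KB-V1 cell viability was read by CellTiter-Glo luminescence, medium being phenol-red-free DMEM plus 10% FBS; concentration-response parameters came from normalized, curve-fitted qHTS data.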
SW480 rereplic: inducers of DNA re-replication in SW480 colon cancer cells; SW480 DNA re-replication, Hoechst DNA content imaging, 48 h; Potency, µM (doses to about 46.1 µM), without a hit: at the top dose re-replication activation, most hits filed as activators; 1.8% of 340,000 active; AID 624297; further: % of control where 0% means no effect; nearly all actives have a fitted effect of over 55% in size
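DNA re-replication was detected as more nuclei of elevated Hoechst intensity after 48 hr exposure to compound (23 nL pinned per well of 250 cells).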
MCF10A rerep: DNA re-replication induction in MCF 10a cells; MCF 10A DNA re-replication, Hoechst nuclear intensity, 48 h; Potency, µM (doses to about 46.1 µM), inactives show at the highest dose activity, positive = re-replication, actives largely listed as activators; 2.9% of 350,000 active; AID 624296; further: % of control where 0% means no effect; nearly all actives have a fitted effect of over 50% in size
HT1080 IDH1KD tx: kills HT-1080 cells with IDH1 knockdown; AID 686971; HT-1080 IDH1 knockdown viability, ATP luminescence, 48 h; Potency, µM (series often up to 46.1 µM), for the others: at the top dose activity, negative = toxicity, hits mostly cytotoxic; 2% of 360,000 active;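 further: 0% = DMSO wells and -100% = cell-free medium wells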
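Assay cells: HT-1080 with IDH1 knockdown, 750 per well, RPMI/5% FBS. Exposure: 48 h at 37 °C following 2 h pre-incubation. Read: CellTiter-Glo luminescence; fitted concentration-response, curve class assigned.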
KB-3-1 tox: KB-3-1 parental cell cytotoxicity; KB-3-1 viability, CellTiter-Glo ATP luminescence, 72 h; Potency, µM (titrated, usually from 46.1 µM), actives largely listed as cytotoxic; 1.4% of 400,000 active; AID 1347075; further: on the % scale 0 is the no-effect control and ±100 the full control effect; nearly all actives have a fitted effect of over 60% in size
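Here the drug-naive KB-3-1 line serves as comparator for MDR sub-line selectivity; cells received compound titrations, 72 h at 37 °C, then CellTiter-Glo readout.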
* hit, by the source's call; i = inactive; ? = inconclusive; nt = no result given; [ ] = another dose, or the depositor's remark. The call rests on the fitted dose curve; in most records, active means well fitted curve in the direction sought with a large enough effect; inconclusive means small, poorly fitted or top-dose-only effect, or another doubt; inactive means no such curve, though single readings can be large; an effect the other way counts as inactive or inconclusive. Potency means the concentration at half of the fitted maximal effect.

SMILES	HT1080NT lethal	KB-V1 cytotox	SW480 rereplic	MCF10A rerep	HT1080 IDH1KD tx	KB-3-1 tox
COc1cccc(-c2noc(CCC(=O)NC3CCCC3)n2)c1	6%	i	-17%	9%	1%	i
CCOc1ccc(NC(=O)Cn2nnc(C(=O)Nc3ccc(OCC)cc3)c2N)cc1	nt	i	nt	nt	nt	i
CC(C)C(NS(=O)(=O)c1c(Cl)cccc1Cl)C(=O)OCC(=O)c1c[nH]c2ccccc12 (configuration not stated)	-17%	21µM*	nt	13%	-26%	i
COc1cccc(O)c1CN1CCC(C(=O)Nc2ccc(Oc3cccnc3)cc2)CC1	-15%	nt	6%	16%	-29%	nt
O=[N+]([O-])c1ccc(Sc2ccccn2)nc1	5%	?	-5%	-2%	-16%	i
Cc1ccc(Cl)cc1N1CCN(CCCNC(=O)Cn2ncc3c([nH]c4ccccc43)c2=O)CC1	nt	i	nt	nt	nt	i
O=C(CN1CCSC1=NCc1ccccc1)c1ccc(Cl)cc1	-3%	16µM*	-75%	-3%	0%	i
Cc1cc2nc(-c3ccc(OCc4ccccc4C)cc3)cc(C(F)(F)F)n2n1	nt	i	nt	nt	nt	i
CCOC(=O)CSC1=C(C#N)C(c2ccc(C)o2)CC(=O)N1 (configuration not stated)	1µM*	?	0.82µM*	?	0.58µM*	0.58µM*
CCc1nc2cccnc2n1-c1ccc(CC(=O)Nc2ccc(C)cc2)cc1	nt	i	nt	nt	nt	i
N=c1c(C(=O)NCc2ccc(F)cc2)cc2c(=O)n3ccccc3nc2n1Cc1cccnc1	-4%	?	?	5.8µM*	-2%	i
CC(=O)c1cccc(-c2ccnc3c2CC(C(=O)Nc2ccc(Cl)c(C(F)(F)F)c2)O3)c1 (configuration not stated)	-20%	i	nt	nt	?	i
CCOC(=O)CSc1nc(-c2ccc3c(c2)OCO3)ccc1C#N	?	?	2%	16µM*	0%	i
CCOc1ccc2c(c1)sc(N)[n+]2Cc1cc(C)cc2cccnc12	6.5µM*	1.3µM*	4.6µM*	8.2µM*	3.3µM*	2.6µM*
COc1ccc(-c2cc(-c3cccs3)c(C#N)c(SCC(=O)NCc3ccccc3)n2)cc1	13%	i	5%[9.22 µM]	4%	4%	i
COc1ccc(-c2c(C(F)(F)F)oc3cc(OCC(=O)Nc4ccccc4C(F)(F)F)ccc3c2=O)cc1OC	7%	?	3%	8.2µM*	2%	i
CCOc1cc(-c2c(C)c(CC)nc(N)c2C#N)ccc1O	-27%	18µM*	17%	?	?	?
CSc1nc2[nH]c(=O)n(O)c(=O)c2n1Cc1ccccc1	?	i	2.3µM*	?	?	?
Cc1onc(-c2ccccc2Cl)c1C(=O)N1CCCC1	-2%	i	30%	-1%	-5%	i
COc1ccccc1NC(=O)c1csc2c1CCCC2	13%	16µM*	15%	24%	1%	i
O=C(CCCc1ccccn1)c1cccc2ccccc12	-1%	i	30%	?	-4%	i
Oc1cn2c(n1)Nc1ccc(Cl)c(Cl)c1C2	nt	nt	2%	1%	nt	nt
Cn1c(=O)[nH]c(=O)c2c1nc1n2CCN1c1ccccc1	nt	i	nt	nt	nt	i
COc1cc(-c2cc(NC(C)=O)c3ncc(-c4ccccc4)n3c2)cc(OC)c1OC	?	?	nt	nt	?	i
CN1CCN(c2ccc(CNC(=O)C3Cc4c(-c5ccccc5)ccnc4O3)cc2)CC1 (configuration not stated)	-24%	i	nt	nt	?	i
SMILES	HT1080NT lethal	KB-V1 cytotox	SW480 rereplic	MCF10A rerep	HT1080 IDH1KD tx	KB-3-1 tox
COc1cc(/C=C2/C(=O)c3cccc([N+](=O)[O-])c3C2=O)c(Br)cc1O	?	i	?	?	18µM*	i
Cc1[nH]n(-c2ccc(Cl)cc2)c(=O)c1C(=O)c1ccccc1	-28%	13µM*	-20%	4.6µM*	?	13µM*
Oc1c(Cl)cc(Cl)cc1/C=N/Nc1ncc(Br)cn1	?	i	0.16µM*	?	?	?
CCOC(=O)C1=C(CSCC(=O)OC)NC(=O)NC1c1cc(C)ccc1C (configuration not stated)	4%	i	-11%	-7%	-3%	i
COc1cccc(CN2CCN(Cc3cccc(Oc4ccccc4)c3)CC2)c1OC	-23%	i	23µM*	15µM*	-30%	i
N#CCC(=O)N/N=C/c1cn(Cc2cccc3ccccc23)c2ccccc12	?	i	15µM*	5.2µM*	10µM*	?
COC(=O)C1=C(C)NC(=O)CC1c1cc2c(cc1Br)OCO2 (configuration not stated)	4%	i	-7%	4%	5%	i
COC(=O)c1cc(C(=O)N2CCN(C(=O)c3ccco3)CC2)cc([N+](=O)[O-])c1	-5%	i	2%	2%	-4%	i
CCc1c(C)sc(NC(=O)OC)c1C(N)=O	2%	i	-3%	6%	2%	i
CCN(C(=O)c1ccc(NC(C)=O)cc1)c1ccccc1C	9%	i	1%	2%	10%	i
CN(C)CC(C)(C)NS(=O)(=O)c1ccc(Cl)cc1	10%	i	?	15µM*	1%	i
O=C(c1ccc(Cl)cc1)C(CN1CCCC1)c1ccccc1 (configuration not stated)	18µM*	i	?	4.1µM*	21µM*	?
CCCOc1ccc2nc(NC(=O)OC)[nH]c2c1	nt	nt	2.9µM*	4.6µM*	nt	nt
COC(=O)[C@H](CCSC)NC(=O)Cn1cc(C)c(=O)[nH]c1=O	1%	i	17%	-6%	0%	i
Cc1ccc2sc(N(CCCN(C)C)C(=O)CN3C(=O)c4ccccc4C3=O)nc2c1C	16µM*	i	?	1%	?	i
